# For some of these results: Potency and affinity values are given separately.
# What was measured:
# Parameters in all cases: scale not given: direction of the effect not stated beside the values
# [1] = molecular target: Protein translocase subunit SecA (Escherichia coli (strain K12)) (UniProt P10408); assay: Assay to Identify E. coli SecA ATPase Inhibitors; format: functional; details: 30 µM
# [2] = molecular target: T1, Ubiquitin-activating enzyme e1, putative (Leishmania donovani (strain BPK282A1)) (UniProt E9BSI1); assay: Leishmania donovani Ubiquitin Activating Enzyme (LdE1); format: functional; details: 30 µM
# T1 sequence (whole entry): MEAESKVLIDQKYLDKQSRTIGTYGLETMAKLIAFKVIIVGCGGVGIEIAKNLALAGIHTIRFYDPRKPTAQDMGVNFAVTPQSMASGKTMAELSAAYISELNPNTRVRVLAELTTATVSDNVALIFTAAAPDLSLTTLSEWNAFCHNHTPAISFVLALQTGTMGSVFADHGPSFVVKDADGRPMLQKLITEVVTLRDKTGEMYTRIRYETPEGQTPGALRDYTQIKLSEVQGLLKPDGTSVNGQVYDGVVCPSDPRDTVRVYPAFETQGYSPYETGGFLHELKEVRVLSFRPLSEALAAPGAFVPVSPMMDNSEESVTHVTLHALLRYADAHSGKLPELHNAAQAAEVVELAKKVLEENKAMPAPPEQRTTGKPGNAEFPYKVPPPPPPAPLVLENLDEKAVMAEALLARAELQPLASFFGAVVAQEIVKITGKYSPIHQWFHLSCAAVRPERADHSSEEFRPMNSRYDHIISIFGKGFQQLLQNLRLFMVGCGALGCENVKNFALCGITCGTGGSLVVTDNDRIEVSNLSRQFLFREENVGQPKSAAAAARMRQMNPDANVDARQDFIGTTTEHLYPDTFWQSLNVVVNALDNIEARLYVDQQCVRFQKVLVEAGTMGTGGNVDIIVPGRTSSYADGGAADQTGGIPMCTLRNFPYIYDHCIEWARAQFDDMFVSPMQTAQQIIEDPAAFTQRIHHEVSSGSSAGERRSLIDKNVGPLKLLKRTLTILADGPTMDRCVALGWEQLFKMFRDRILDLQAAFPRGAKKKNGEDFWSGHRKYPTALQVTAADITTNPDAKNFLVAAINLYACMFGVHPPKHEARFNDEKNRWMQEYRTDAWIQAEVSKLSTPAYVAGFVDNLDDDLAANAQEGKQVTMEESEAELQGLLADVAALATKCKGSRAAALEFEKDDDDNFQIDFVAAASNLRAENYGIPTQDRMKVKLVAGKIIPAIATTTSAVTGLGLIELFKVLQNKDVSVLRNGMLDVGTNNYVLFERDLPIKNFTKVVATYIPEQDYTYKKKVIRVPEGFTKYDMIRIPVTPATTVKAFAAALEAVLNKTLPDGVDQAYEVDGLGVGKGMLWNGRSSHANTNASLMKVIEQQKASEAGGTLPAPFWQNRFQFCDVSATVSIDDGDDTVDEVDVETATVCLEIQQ
# [3] = molecular target: AMP-activated protein kinase, AMPK (Homo sapiens) (UniProt P54646+O43741+P54619+Q9UGJ0+Q9Y478+Q13131+Q9UGI9); assay: AMP-dependent Kinase enzyme assay. An in vitro enzyme assay that detects ADP turnover that is directly proportional to AMPK activity. This uses naive AMPK that is activated during the assay with MK-8722; format: functional; details: 30 µM
# [4] = molecular target: Sialic acid-binding Ig-like lectin 9 (Homo sapiens) (UniProt Q9Y336); assay: Hs-Siglec9 ALPHAscreen SOP 20170721; details: 10 µM
# [5] = tested on: Trypanosoma cruzi; assay: Trypanosoma cruzi phosphomannomutase and mannose-1-phosphate guanylyltransferase assay; format: functional; details: 10 µM
# [6] = molecular target: T2, Arginase-2, mitochondrial (Homo sapiens) (UniProt P78540); assay: in vitro enzyme assay to detect the production of urea directly proportional to the activity of Arginase II; format: functional; details: 33.3 µM; further: in the data most compounds retested in dose-response had high values
# T2 sequence (whole entry): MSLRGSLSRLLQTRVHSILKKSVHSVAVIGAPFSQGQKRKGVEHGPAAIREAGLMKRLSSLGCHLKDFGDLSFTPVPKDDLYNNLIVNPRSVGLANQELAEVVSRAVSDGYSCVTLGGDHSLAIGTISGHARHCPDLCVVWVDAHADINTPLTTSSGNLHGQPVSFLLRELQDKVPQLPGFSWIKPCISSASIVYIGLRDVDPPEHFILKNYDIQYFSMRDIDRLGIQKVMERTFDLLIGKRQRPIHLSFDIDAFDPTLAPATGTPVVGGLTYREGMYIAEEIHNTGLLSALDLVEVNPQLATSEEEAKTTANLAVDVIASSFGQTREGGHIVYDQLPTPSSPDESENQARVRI
# [7] = molecular target: T3, Proteasome subunit beta (Trypanosoma cruzi) (UniProt O96673); assay: Trypanosoma cruzi proteasome chymotrypsin-like activity (TcProtChymo) assay.; further: in the data most compounds retested in dose-response had high values; format: functional; details: 9.37 µM
# T3 sequence (whole entry): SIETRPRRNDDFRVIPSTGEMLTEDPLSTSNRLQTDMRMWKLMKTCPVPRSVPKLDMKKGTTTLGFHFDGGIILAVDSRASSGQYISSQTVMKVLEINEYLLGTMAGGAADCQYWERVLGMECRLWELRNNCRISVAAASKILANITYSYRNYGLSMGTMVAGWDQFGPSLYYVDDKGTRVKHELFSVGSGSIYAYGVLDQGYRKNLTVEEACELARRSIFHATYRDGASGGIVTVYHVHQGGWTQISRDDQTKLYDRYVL
# [8] = species: Homo sapiens; assay: To identify inhibition of the IFN signalling (Jak-Stat) pathway via expression of an eGFP reporter gene under the control of an IFN-stimulated response element (ISRE) containing MxA promoter.; format: functional; details: 30 µM
# [9] = molecular target: T4, Tyrosyl-tRNA synthetase, putative (Trypanosoma cruzi (strain CL Brener)) (UniProt Q4DSP6); assay: Trypanosoma cruzi tyrosyl tRNA synthetase (TcYRS) _High Tyrosine SOP; format: functional; details: 30 µM; further: in the data most compounds retested in dose-response had high values
# T4 sequence (whole entry): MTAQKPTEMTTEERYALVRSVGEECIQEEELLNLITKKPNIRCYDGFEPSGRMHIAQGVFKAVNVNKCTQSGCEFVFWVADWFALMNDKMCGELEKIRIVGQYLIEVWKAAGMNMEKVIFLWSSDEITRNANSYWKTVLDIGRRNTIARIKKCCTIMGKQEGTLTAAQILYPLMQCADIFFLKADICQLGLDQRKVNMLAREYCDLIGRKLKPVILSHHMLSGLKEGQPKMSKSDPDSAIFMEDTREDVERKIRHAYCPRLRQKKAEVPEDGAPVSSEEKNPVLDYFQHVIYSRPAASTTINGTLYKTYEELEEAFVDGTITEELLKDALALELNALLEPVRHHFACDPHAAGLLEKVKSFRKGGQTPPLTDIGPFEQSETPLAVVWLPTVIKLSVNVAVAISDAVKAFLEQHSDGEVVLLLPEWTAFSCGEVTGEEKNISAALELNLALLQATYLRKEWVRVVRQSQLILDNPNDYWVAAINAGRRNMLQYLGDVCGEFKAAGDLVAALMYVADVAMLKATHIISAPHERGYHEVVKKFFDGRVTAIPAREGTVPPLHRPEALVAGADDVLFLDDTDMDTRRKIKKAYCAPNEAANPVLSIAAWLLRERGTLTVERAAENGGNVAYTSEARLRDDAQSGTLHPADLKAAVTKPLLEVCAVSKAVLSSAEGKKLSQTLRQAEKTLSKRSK
# [10] = molecular target: T4, Tyrosyl-tRNA synthetase, putative (Trypanosoma cruzi (strain CL Brener)); assay: Trypanosoma cruzi tyrosyl tRNA synthetase (TcYRS) SOP; format: functional; details: 30 µM
# [11] = molecular target: Chromo domain-containing protein 1 (Saccharomyces cerevisiae (strain ATCC 204508 / S288c) (Baker's yeast)) (UniProt P32657); assay: ScCHD-1 Enzyme Inhibition Assay; format: functional; details: 30 µM; further: in the data most compounds retested in dose-response had high values
# Chain of Chromo domain-containing protein 1 (Saccharomyces cerevisiae (strain ATCC 204508 / S288c) (Baker's yeast)) (P32657 whole entry, the tested form may be a part): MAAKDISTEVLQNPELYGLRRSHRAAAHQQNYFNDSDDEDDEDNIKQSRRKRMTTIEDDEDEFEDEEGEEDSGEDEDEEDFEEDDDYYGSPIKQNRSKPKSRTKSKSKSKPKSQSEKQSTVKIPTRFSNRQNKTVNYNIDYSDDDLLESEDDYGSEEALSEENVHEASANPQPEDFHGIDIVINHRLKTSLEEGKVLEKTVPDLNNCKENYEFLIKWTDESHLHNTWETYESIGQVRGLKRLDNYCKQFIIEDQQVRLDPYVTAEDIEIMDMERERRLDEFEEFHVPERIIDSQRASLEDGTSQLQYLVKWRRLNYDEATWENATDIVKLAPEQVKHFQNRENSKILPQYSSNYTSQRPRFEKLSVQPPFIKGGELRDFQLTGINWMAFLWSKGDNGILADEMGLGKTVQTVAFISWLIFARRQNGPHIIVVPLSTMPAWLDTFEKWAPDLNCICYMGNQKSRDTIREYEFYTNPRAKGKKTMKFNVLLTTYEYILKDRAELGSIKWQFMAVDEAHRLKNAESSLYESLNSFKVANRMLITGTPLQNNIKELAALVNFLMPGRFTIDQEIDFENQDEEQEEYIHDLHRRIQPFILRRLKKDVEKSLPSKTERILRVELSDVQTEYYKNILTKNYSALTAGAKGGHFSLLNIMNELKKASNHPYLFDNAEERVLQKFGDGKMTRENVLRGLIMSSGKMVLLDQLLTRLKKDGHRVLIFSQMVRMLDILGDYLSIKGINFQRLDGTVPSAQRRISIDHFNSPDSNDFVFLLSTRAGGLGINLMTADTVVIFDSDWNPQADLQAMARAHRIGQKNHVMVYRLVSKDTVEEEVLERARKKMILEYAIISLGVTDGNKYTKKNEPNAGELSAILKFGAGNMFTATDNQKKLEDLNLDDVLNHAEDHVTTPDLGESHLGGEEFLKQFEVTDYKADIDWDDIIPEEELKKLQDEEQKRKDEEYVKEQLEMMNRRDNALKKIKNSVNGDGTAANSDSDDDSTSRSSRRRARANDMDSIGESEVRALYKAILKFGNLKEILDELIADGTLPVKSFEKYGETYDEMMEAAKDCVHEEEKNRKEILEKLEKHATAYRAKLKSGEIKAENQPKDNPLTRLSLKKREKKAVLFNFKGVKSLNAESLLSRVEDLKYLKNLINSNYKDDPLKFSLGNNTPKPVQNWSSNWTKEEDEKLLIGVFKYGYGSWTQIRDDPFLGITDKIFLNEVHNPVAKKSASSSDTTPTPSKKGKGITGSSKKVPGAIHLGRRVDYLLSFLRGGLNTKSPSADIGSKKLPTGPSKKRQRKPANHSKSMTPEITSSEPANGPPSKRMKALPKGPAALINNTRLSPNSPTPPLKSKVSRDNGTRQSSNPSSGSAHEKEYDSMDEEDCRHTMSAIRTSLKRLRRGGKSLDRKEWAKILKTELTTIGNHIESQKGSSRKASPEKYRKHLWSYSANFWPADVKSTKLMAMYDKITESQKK
# Chain of Protein translocase subunit SecA (Escherichia coli (strain K12)) (P10408 whole entry): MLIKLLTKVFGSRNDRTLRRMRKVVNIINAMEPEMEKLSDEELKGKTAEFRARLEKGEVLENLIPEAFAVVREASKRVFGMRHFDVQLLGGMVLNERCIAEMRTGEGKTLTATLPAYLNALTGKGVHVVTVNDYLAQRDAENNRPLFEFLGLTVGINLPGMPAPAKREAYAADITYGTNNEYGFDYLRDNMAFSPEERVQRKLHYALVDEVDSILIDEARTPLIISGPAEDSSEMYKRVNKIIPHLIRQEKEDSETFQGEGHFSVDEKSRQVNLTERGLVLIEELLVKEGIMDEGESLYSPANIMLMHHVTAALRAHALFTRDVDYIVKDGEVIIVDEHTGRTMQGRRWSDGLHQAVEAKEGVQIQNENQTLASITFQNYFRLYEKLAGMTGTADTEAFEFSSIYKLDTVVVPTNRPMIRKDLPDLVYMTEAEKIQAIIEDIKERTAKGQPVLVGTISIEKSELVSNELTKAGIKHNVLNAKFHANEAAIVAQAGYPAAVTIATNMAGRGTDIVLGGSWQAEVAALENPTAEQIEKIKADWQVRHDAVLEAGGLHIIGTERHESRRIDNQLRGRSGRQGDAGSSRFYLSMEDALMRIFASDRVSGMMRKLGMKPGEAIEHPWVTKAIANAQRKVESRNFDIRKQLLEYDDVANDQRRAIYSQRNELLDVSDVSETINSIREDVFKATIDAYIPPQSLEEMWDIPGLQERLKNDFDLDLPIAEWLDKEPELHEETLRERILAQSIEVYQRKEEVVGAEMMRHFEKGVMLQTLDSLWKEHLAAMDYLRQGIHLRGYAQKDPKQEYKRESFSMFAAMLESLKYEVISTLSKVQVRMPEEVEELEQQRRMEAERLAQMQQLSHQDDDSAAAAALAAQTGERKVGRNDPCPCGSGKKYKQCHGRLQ
# Chain of Sialic acid-binding Ig-like lectin 9 (Homo sapiens) (Q9Y336 whole entry): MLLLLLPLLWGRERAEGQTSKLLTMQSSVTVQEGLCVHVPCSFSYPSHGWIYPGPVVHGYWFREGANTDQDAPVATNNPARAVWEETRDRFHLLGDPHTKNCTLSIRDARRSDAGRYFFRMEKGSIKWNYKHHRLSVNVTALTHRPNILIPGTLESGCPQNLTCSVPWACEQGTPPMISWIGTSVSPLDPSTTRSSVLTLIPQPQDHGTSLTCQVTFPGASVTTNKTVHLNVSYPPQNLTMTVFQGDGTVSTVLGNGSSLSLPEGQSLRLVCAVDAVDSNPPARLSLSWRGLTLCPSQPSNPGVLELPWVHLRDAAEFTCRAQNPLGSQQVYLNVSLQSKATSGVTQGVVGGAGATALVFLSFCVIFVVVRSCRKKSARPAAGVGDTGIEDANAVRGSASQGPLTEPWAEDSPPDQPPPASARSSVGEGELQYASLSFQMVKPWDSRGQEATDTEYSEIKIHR
Structure (SMILES),Percent Effect [1] [%],Percent Effect [2] [%],Percent Effect [3] [%],Percent Effect [4] [%],Percent Effect [5] [%],Percent Effect [6] [%],Percent Effect [7] [%],Percent Effect [8] [%],Percent Effect [9] [%],Percent Effect [10] [%],Percent Effect [11] [%]
CCN(CCNC(=O)c1ccccc1OCCOC)C1CC1,-1.14,21.5,-0.982,-8.11,0.513,-4.52,17,14.4,3.12,17.7,-34.3
O=C(c1ccco1)N1CCOCC2(C1)CN(c1ccccc1)C(=O)CO2 (stereo not drawn),-3.5,2.67,5.75,17.4,-3.86,-27.8,-1.54,5.08,2.08,-2.5,-5.45
COCCC1(CO)CCCN(Cc2ccc(F)c(C)c2)C1 (stereo not drawn),-3.62,0,-3.75,-6.12,-0.88,-1.24,2.15,-4.5,3.23,1.24,2.9
CN(C)CCn1c(=O)oc2ccc(NC(=O)c3cc(Cl)c[nH]3)cc21,-3.23,2.67,0.098,6.1,-3.41,4.17,13.6,10.7,19.1,21,-7.97
Cc1cc(CN2CCOC(CN(C)C)C2)no1 (stereo not drawn),-5.93,5.41,-1.25,0.559,-4.92,1.66,-2.15,14.9,1.98,1.22,6.53
CC(NC(=O)N(C)Cc1ccsc1)c1ccc2c(c1)OCO2 (stereo not drawn),-2.79,10.5,5,4.83,9.59,-4.21,11,1.31,4.41,19.5,-8.55
Cc1ccccc1NS(=O)(=O)c1cc2c(c(C(=O)O)c1)OCCO2,-8.46,7.89,0.578,-1.17,-7.19,-6.47,5.67,2.34,2.46,1.24,3.8
COCCO[C@@H]1CCN(Cc2csc(C)n2)[C@H]1Cc1ccccc1,-2.84,-5.41,-0.151,-7.92,-3.03,-1.24,-1.29,8.8,1.07,-1.24,-1.36

# From ChEMBL document CHEMBL3988442, “University of Dundee, Small-Polar-MMV Screening Library” (2021)
